Source: PubChem BioAssay (several laboratories)
PfHsp90 set2 – growth inhibition of PfHsp90-expressing yeast, primary screen, antimalarial PfHsp90 inhibitor project, S. cerevisiae, BacTiter-Glo luminescence, single point, set 2 | BacTiter-Glo ATP, 48 h; yeast lacking PDR1 and PDR3 efflux regulators | inhibition, % at 9.4 µM | 310,000 compounds, 0.32% hits | AID 504621, 2011;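 active means every replicate shows inhibition above about 80%, whatever the replicate mean, limit read from the data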;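 further: 0% = DMSO neutral controls and 100% = 20 µM radicicol positive controls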
tim10-1 inh – growth inhibitors of tim10-1 mutant yeast, primary screen, luminescence, uHTS; S. cerevisiae tim10-1 ts strain growth, BacTiter-Glo, 24 h; inhibition, % at 20 µM; 330,000 compounds, 2.2% hits; AID 463190, 2010;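 active means inhibition of at least 40%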;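 further: mutant grown at 25 °C; 0% = DMSO wells with yeast and 100% = wells holding no yeast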
tim23-1 inh – growth inhibitors of tim23-1 mutant yeast, primary screen, luminescence, uHTS; 330,000 compounds, 1.3% hits; AID 463212, 2010; inhibition, % at 20 µM; S. cerevisiae tim23-1 growth, BacTiter-Glo luminescence, 24 h;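 active means growth inhibition of the mutant yeast at or above 50%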;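 further: temperature-sensitive mutant grown at 25 °C; plate controls were DMSO-treated mutant yeast for no effect and medium wells lacking yeast for full effect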
NALP1 inh – NALP1 inflammasome inhibitors in reconstituted yeast, colorimetric, S. cerevisiae, triplicate retest | inhibition, % at 10 µM | 280,000 compounds, 0.61% hits | S. cerevisiae NALP1/ASC/caspase-1 growth, X-gal OD620, 72 h; in the data active means inhibition mostly above about 24%, no sharp cut-off; inactive means mostly below about 32%
NALP3 yeast inh – NALP3 inflammasome inhibitors in reconstituted yeast, primary screen, luminescence, uHTS | Yeast reconstituted NLRP3/ASC/caspase-1, beta-gal luminescence, 24 h | 330,000 compounds, 0.39% hits | inhibition, % at 10 µM;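 active means inhibition of 50% or more; inactive means inhibition below 50%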;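 further: plate controls were induced DMSO wells for no effect and uninduced yeast grown without galactose for full effect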
TIM10 inh – growth inhibitors of isogenic TIM10 control yeast, primary screen, counter-screen for tim10-1 yeast inhibitor project, luminescence, uHTS | 330,000 compounds, 1.4% hits | AID 463195, 2010 | S. cerevisiae TIM10 strain growth, BacTiter-Glo luminescence, 24 h | inhibition, % at 10 µM;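 active means inhibition of 40% or more at the single tested concentration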;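 further: wild-type TIM10 isogenic control strain grown at permissive 25 °C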
tim10-1 conf – growth inhibitors of tim10-1 mutant yeast, confirmation, single concentration, luminescence, S. cerevisiae. shares compounds with tim10-1 inh. S. cerevisiae tim10-1 ts strain growth, BacTiter-Glo, 24 h. inhibition, % at 20 µM. 7,400 compounds, 56% hits;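 active means inhibition of yeast growth at or above a set limit in either of two repeat tests at 20 µM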;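 further: tim10-1 mutant grown at permissive 25 °C to find synthetic lethal compounds; 0% = DMSO yeast wells and 100% = medium wells without yeast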
Numbers without * were called inactive. Compounds with a hit are over-represented: about 4.1% of the library has one in this group of screens.

COCCOc1ccc(C(F)(F)F)cc1NC(=O)c1ccccc1 was read as PfHsp90 set2 10.8, tim10-1 inh 15.9, tim23-1 inh 17.0, NALP1 inh 32.0, NALP3 yeast inh 8.3 and TIM10 inh 14.2.
COc1ccccc1N1CCN(C(=O)c2ccc(-c3ccccc3)cc2)CC1 was read as PfHsp90 set2 -11.6, tim10-1 inh 40.7*, tim23-1 inh 31.2, NALP1 inh -50.8, NALP3 yeast inh 11.8, TIM10 inh 28.4 and tim10-1 conf 26.9.
Cc1ccc(C)c(S(=O)(=O)N2CCN(c3nc(-c4cccnc4)nc4ccccc34)CC2)c1 was read as PfHsp90 set2 -77.3, tim10-1 inh 14.0, tim23-1 inh 25.3, NALP3 yeast inh 43.0 and TIM10 inh 10.4.
COc1ccccc1N1CCN(C(=O)c2ccc(C(C)(C)C)cc2)CC1 was read as PfHsp90 set2 -18.8, tim10-1 inh 49.6*, tim23-1 inh 43.2, NALP1 inh 12.8, NALP3 yeast inh 7.9, TIM10 inh 34.3 and tim10-1 conf 26.3.
COc1ccc(C2=NN(C(=O)CSc3nc(=O)n4cccc(C)c4n3)C(c3ccc(C)cc3)C2)cc1 (centres undefined) was read as tim10-1 inh 15.9, tim23-1 inh 13.1, NALP3 yeast inh 10.5 and TIM10 inh 16.5.
`Cn1c2ccccc2c(=O)c2cc(C#CC3(O)CCCCC3)ccc21` gave PfHsp90 set2 -0.4, tim10-1 inh 43.9*, tim23-1 inh -3.1, NALP1 inh 20.8, NALP3 yeast inh -34.6, TIM10 inh -7.3 and tim10-1 conf 39.1*.
For COCCCNC(=O)c1ccccc1-c1cc(C)no1 the results were PfHsp90 set2 11.4, tim10-1 inh 2.7, tim23-1 inh 1.6, NALP1 inh 8.0, NALP3 yeast inh 14.1 and TIM10 inh 6.4.
CC(=O)Nc1cccc(-c2nnc3c4ccccc4c(C)nn23)c1 was read as tim10-1 inh 17.2, tim23-1 inh 11.2, NALP1 inh -15.2, NALP3 yeast inh -7.1 and TIM10 inh 8.5.
CCC(C)c1ccc(C(C)NC(=S)NCc2ccc(F)cc2)cc1 (centres undefined) was read as PfHsp90 set2 14.2, tim10-1 inh 44.2*, tim23-1 inh 49.4, NALP1 inh 12.0, NALP3 yeast inh 7.1, TIM10 inh 37.7 and tim10-1 conf -11.4.
For CC(=O)N(CC(C)C(=O)O)c1c(I)cc(I)c(N)c1I (centres undefined) the results were PfHsp90 set2 0.2, tim10-1 inh 8.2, tim23-1 inh -8.3, NALP3 yeast inh 11.9 and TIM10 inh 8.2.
Screening O=C(NCCCn1ccnc1)c1cc(Cl)cc(Cl)c1 returned PfHsp90 set2 9.7, tim10-1 inh -12.3, tim23-1 inh 3.1, NALP1 inh 18.5, NALP3 yeast inh -5.8 and TIM10 inh 1.5.
O=c1cc(C(F)(F)F)nc(SCc2cccc3ccccc23)[nH]1 was read as PfHsp90 set2 -14.2, tim10-1 inh 40.0*, tim23-1 inh 24.3, NALP1 inh 2.3, NALP3 yeast inh 20.3, TIM10 inh -2.7 and tim10-1 conf 3.5.
Clc1cccc(CN2CCCCCC2)c1Cl was read as PfHsp90 set2 -8.0, tim10-1 inh -5.2, tim23-1 inh -8.9, NALP1 inh 14.0, NALP3 yeast inh 9.3 and TIM10 inh -2.8.
`Cc1ccnc(NC(c2ccccc2)c2ccc3cccnc3c2O)c1` (centres undefined) gave PfHsp90 set2 -32.0.
`Cc1cc(C(=O)COC(=O)c2ccc(F)cc2F)c(C)n1C1CC1` gave PfHsp90 set2 -9.3, tim10-1 inh -2.7, tim23-1 inh 0.3, NALP3 yeast inh 22.4 and TIM10 inh -15.7.
For O=C1CC(Sc2nnc(-c3ccccc3)o2)C(=O)N1c1ccccc1 (centres undefined) the results were PfHsp90 set2 25.8, tim10-1 inh 51.2*, tim23-1 inh 38.4, NALP1 inh 13.5, NALP3 yeast inh 24.4, TIM10 inh 36.3 and tim10-1 conf 50.9*.
For O=C(c1ccc(Cn2cc(Br)cn2)cc1)N1CCN(c2ccccc2)CC1 the results were tim10-1 inh 51.7*, tim23-1 inh 43.8, NALP1 inh 7.0, NALP3 yeast inh 33.1, TIM10 inh 31.5 and tim10-1 conf 44.0*.
Clc1cccc(-c2cc3nc4c(c(N5CCNCC5)n3n2)CCCC4)c1 was read as NALP1 inh 10.8.
Screening CC1=NN(Cc2ccccc2)C(=O)/C1=C\c1ccc(N(C)C)cc1 returned PfHsp90 set2 7.3, tim10-1 inh 21.4, tim23-1 inh 21.0, NALP3 yeast inh 3.5 and TIM10 inh 19.9.
O=S(=O)(NC1C2CC3CC(C2)CC1C3)c1ccc(F)cc1 (centres undefined) was read as PfHsp90 set2 -11.9, tim10-1 inh 19.0, tim23-1 inh 30.4, NALP3 yeast inh 16.0 and TIM10 inh 1.5.
N#CC1(Nc2ccc(S(N)(=O)=O)cc2)CCCC1 was read as PfHsp90 set2 24.3.
`O=[N+]([O-])c1ccccc1SN(Cc1ccccc1)c1ccccn1` gave PfHsp90 set2 -0.3, tim10-1 inh 42.3*, tim23-1 inh 9.3, NALP1 inh -16.2, NALP3 yeast inh -57.7, TIM10 inh 35.8 and tim10-1 conf 21.5.
For Oc1c(CN2CCCC(C(F)(F)F)C2)cc(Cl)c2ccccc12 (centres undefined) the results were PfHsp90 set2 15.8, tim10-1 inh 42.0*, tim23-1 inh 34.3, NALP1 inh 21.8, NALP3 yeast inh 12.5, TIM10 inh 25.3 and tim10-1 conf 29.6.
Screening COc1ccc(/C=C(\C#N)C(=O)NC2CCS(=O)(=O)C2)cc1OC (centres undefined) returned PfHsp90 set2 -3.3, tim10-1 inh 2.0, tim23-1 inh 14.4, NALP1 inh 27.9, NALP3 yeast inh -20.5 and TIM10 inh -9.1.
